# “And” between values parts separate entries of the source, which are not always exact repeats. Equal entries are not always repeated. Hit rate of the full screen: of about 330,000 compounds, about 1,900 (0.58%) were called active. About 4% were inconclusive and are not listed. Only a sample is shown. Entries with a potency or affinity are not part of this list. Values without a mark were called inactive. No stated cut-off is given here; in the data, inconclusive means inhibition above about 70% without an active follow-up result; inactive means below that.
# Test: M. tuberculosis growth inhibition, HTS (AID 449762);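 further: bacterial growth assessed after seven days of incubation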
# Settings: M. tuberculosis H37Rv growth inhibition, 7H9 media; at 25 µM; active compounds read high
row,SMILES,inhibition
1,Cc1ccc(NC(=O)c2ccc3ccccc3n2)nc1,5.21%
2,CCc1ccc(NC(=O)C(C)OC(=O)c2ccc(NS(=O)(=O)c3ccc(C)c([N+](=O)[O-])c3)cc2)cc1 (stereo not given),-6.87%
3,COc1ccc(CCNC(=O)C2CC(c3cccc([N+](=O)[O-])c3)=NO2)cc1 (stereo not given),2.77%
4,CC(C)Cc1nn2c(=O)cc(CSCC(=O)Nc3ccccc3F)nc2s1,-6.22%
5,Cc1cc(C(=O)CSc2ccc(Cl)cc2)cc(C)c1OC(=S)N(C)C,-12.1%
6,Cc1ccc(N2C(=O)N(CC(=O)c3cc(C)ccc3C)C(=O)C2C)cc1 (stereo not given),4.01%
7,CCOc1ccc(NC(=S)NC(=O)c2cccnc2)c([N+](=O)[O-])c1,6.15%
8,Cn1c(O)c(C=NCCN2CCNCC2)c(=O)n(C)c1=O,-6.91%
9,O=c1[nH]c(=S)n(C2CCCCC2)c(O)c1C=NCCN1CCOCC1,4.57%
10,O=C1N/C(=N\N=C\c2ccc3ncccc3c2)SC1Cc1ccc(SC(F)F)cc1 (stereo not given),-20.7%
11,O=C(O)CC1S/C(=N/N=C/c2ccccn2)NC1=O (stereo not given),-2.11%
12,O=S(=O)(NCc1ccccn1)c1ccc(Cl)s1,32.5%
13,N/C(=N\OC(=O)Nc1ccc(Cl)cc1)c1ncc(C(F)(F)F)cc1Cl,3.09%
14,N/C(=N\OC(=O)Nc1ccccc1)c1ncc(C(F)(F)F)cc1Cl,-4.86%
15,Cc1ccc(CNC(=O)CNC(=O)[C@@H]2Cc3ccccc3CN2C(=O)OC(C)(C)C)cc1,4.75%
16,c1ccc(-c2cn(-c3ccccc3)c3[n+]2CCCS3)cc1,-1.4%
17,Cc1ccc(-c2cn(-c3ccccc3)c3[n+]2CCCS3)cc1,4.87% and -0.5%
18,Cc1ccccc1CNC(=O)Nc1ccc(Cl)cc1,8.74%
19,CCOC(=O)/C(=C/C=C/c1ccccc1)NC(=O)c1ccccc1,5.87%
20,CCOC(=O)/C(=C\C=C\c1ccccc1)NC(=O)c1ccccc1,-0.56%
21,O=Cc1cccc(Oc2ccc([N+](=O)[O-])cc2[N+](=O)[O-])c1,6.01%
22,Cc1nn(S(=O)(=O)N(C)C)c(C)c1CN1C(=O)c2ccccc2C1=O,-3.78%
23,Cc1c(CN(C)C)c2c(n1Cc1ccccc1)C(=O)c1ccccc1-2,-0.73%
24,Cc1c(CN(C)C)c2c(n1C)C(=O)c1ccc(Br)cc1-2,-6.76%
25,CC(C)(C)[C@@H]1C=C(C(N)=O)O[C@H](OCc2ccc(CO)cc2)C1,3.59%

# From PubChem BioAssay AID449762 (Southern Research Specialized Biocontainment Screening …, 2010)
